From PubChem BioAssay AID1159580 (chemical genetic matrix, 2015)
The campaign covered roughly 5,500 compounds. About 2,000 (36%) were called active. Not shown: some 18% with an inconclusive outcome. No stated cut-off is given here; in the data, active means normalized growth mostly below about 0.91 (no sharp cut-off); inconclusive means no clear call, values can overlap the other calls; inactive means mostly above about 0.92. Some of the results follow.

Test: chemical genetic growth profiling, strain panel (AID 1159580);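 further: tested at 20 µM; growth read once vehicle control cultures reached saturation at 30 °C; 1 = growth at the plate median or of vehicle wells; lower values mean less growth of the strain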
Details: growth OD

Measured: normalized growth

CC(=O)Nc1c(I)cc(I)c(C(=O)O)c1I
inactive: S. cerevisiae deletion strains, locus YJR075W, strain HOC1, hits give low values 1 | S. cerevisiae deletion strains, locus YKL009W, strain mrt4, hits give low values 0.978 | S. cerevisiae deletion strains, locus YKL068W, hits give low values 0.986 | S. cerevisiae deletion strains, locus YKL085W, strain MDH1 (second series), hits give low values 1.01 | S. cerevisiae deletion strains, locus YKL085W, strain MDH1, hits give low values 1.01 | S. cerevisiae deletion strains, locus YKL160W, strain elf1, hits give low values 0.985 | S. cerevisiae deletion strains, locus YKL190W, strain CNB1, hits give low values 1.02 | S. cerevisiae deletion strains, locus YKR001C, strain vps1, hits give low values 0.986 | S. cerevisiae deletion strains, locus YKR026C, strain gcn3, hits give low values 0.975 | S. cerevisiae deletion strains, locus YKR091W, strain srl3, hits give low values 0.981 | S. cerevisiae deletion strains, locus YLL001W, strain dnm1, hits give low values 0.953 | S. cerevisiae deletion strains, locus YLL026W, hits give low values 0.985 | S. cerevisiae deletion strains, locus YLL041C, strain sdh2, hits give low values 0.972 | S. cerevisiae deletion strains, locus YLR027C, strain aat2, hits give low values 0.981 | S. cerevisiae deletion strains, locus YLR039C, strain RIC1, hits give low values 1.01 | S. cerevisiae deletion strains, locus YLR058C, strain SHM2, hits give low values 0.994 | S. cerevisiae deletion strains, locus YLR102C, strain apc9, hits give low values 0.991 | S. cerevisiae deletion strains, locus YLR113W, strain HOG1, hits give low values 1 | S. cerevisiae deletion strains, locus YLR221C, strain rsa3, hits give low values 1.01 | S. cerevisiae deletion strains, locus YLR258W, strain gsy2, hits give low values 0.976 | S. cerevisiae deletion strains, locus YLR262C, strain YPT6 (second series), hits give low values 0.971 | S. cerevisiae deletion strains, locus YLR262C, strain YPT6, hits give low values 0.954 | S. cerevisiae deletion strains, locus YLR268W, strain sec22, hits give low values 0.996 | S. cerevisiae deletion strains, locus YLR320W, strain mms22, hits give low values 0.99 | S. cerevisiae deletion strains, locus YLR330W, strain CHS5, hits give low values 0.998 | S. cerevisiae deletion strains, locus YLR342W, strain FKS1 (second series), hits give low values 1.04 | S. cerevisiae deletion strains, locus YLR342W, strain FKS1, hits give low values 0.978 | S. cerevisiae deletion strains, locus YLR357W, strain rsc2, hits give low values 1 | S. cerevisiae deletion strains, locus YLR370C, strain arc18, hits give low values 0.989 | S. cerevisiae deletion strains, locus YLR371W, strain rom2, hits give low values 0.993 | S. cerevisiae deletion strains, locus YLR384C, strain iki3, hits give low values 0.98 | S. cerevisiae deletion strains, locus YLR418C, strain cdc73, hits give low values 0.99 | S. cerevisiae deletion strains, locus YML016C, strain PPZ1, hits give low values 0.993 | S. cerevisiae deletion strains, locus YML032C, strain rad52, hits give low values 0.987 | S. cerevisiae deletion strains, locus YML120C, strain ndi1, hits give low values 0.981 | S. cerevisiae deletion strains, locus YML124C, strain tub3, hits give low values 0.988 | S. cerevisiae deletion strains, locus YMR058W, strain fet3, hits give low values 0.989 | S. cerevisiae deletion strains, locus YMR078C, strain ctf18, hits give low values 0.988 | S. cerevisiae deletion strains, locus YMR125W, strain sto1, hits give low values 0.96 | S. cerevisiae deletion strains, locus YMR129W, hits give low values 0.96 | S. cerevisiae deletion strains, locus YMR205C, strain PFK2, hits give low values 0.977 | S. cerevisiae deletion strains, locus YMR223W, strain ubp8, hits give low values 0.972 | S. cerevisiae deletion strains, locus YMR231W, strain pep5, hits give low values 0.982 | S. cerevisiae deletion strains, locus YMR263W, strain SAP30, hits give low values 1.01 | S. cerevisiae deletion strains, locus YMR307W, strain GAS1, hits give low values 1.07 | S. cerevisiae deletion strains, locus YNL067W, strain RPL9B, hits give low values 1 | S. cerevisiae deletion strains, locus YNL071W, strain lat1, hits give low values 0.987 | S. cerevisiae deletion strains, locus YNL128W, strain TEP1, hits give low values 1.01 | S. cerevisiae deletion strains, locus YNL153C, strain GIM3, hits give low values 0.993 | S. cerevisiae deletion strains, locus YNL183C, strain NPR1, hits give low values 0.968 | S. cerevisiae deletion strains, locus YNL209W, strain ssb2, hits give low values 0.99 | S. cerevisiae deletion strains, locus YNL233W, strain BNI4, hits give low values 0.998 | S. cerevisiae deletion strains, locus YNL248C, strain rpa49, hits give low values 0.992 | S. cerevisiae deletion strains, locus YNL250W, strain rad50, hits give low values 0.986 | S. cerevisiae deletion strains, locus YNL271C, strain bni1, hits give low values 0.989 | S. cerevisiae deletion strains, locus YNL298W, strain CLA4, hits give low values 0.986 | S. cerevisiae deletion strains, locus YNL307C, strain MCK1, hits give low values 0.987 | S. cerevisiae deletion strains, locus YNL322C, strain KRE1 (second series), hits give low values 0.971 | S. cerevisiae deletion strains, locus YNL322C, strain KRE1, hits give low values 1 | S. cerevisiae deletion strains, locus YNR049C, strain mso1, hits give low values 0.993 | S. cerevisiae deletion strains, locus YNR052C, strain pop2, hits give low values 0.999 | S. cerevisiae deletion strains, locus YOL006C, strain TOP1, hits give low values 1.02 | S. cerevisiae deletion strains, locus YOL012C, strain htz1 0.771 | S. cerevisiae deletion strains, locus YOL147C, strain pex11, hits give low values 0.992 | S. cerevisiae deletion strains, locus YOR001W, strain rrp6, hits give low values 0.976 | S. cerevisiae deletion strains, locus YOR061W, strain CKA2, hits give low values 1 | S. cerevisiae deletion strains, locus YOR069W, strain VPS5, hits give low values 0.988 | S. cerevisiae deletion strains, locus YOR070C, strain gyp1, hits give low values 0.988 | S. cerevisiae deletion strains, locus YOR080W, strain dia2, hits give low values 0.975 | S. cerevisiae deletion strains, locus YOR083W, strain WHI5, hits give low values 0.984 | S. cerevisiae deletion strains, locus YOR106W, strain vam3, hits give low values 0.964 | S. cerevisiae deletion strains, locus YOR136W, strain idh2, hits give low values 0.987 | S. cerevisiae deletion strains, locus YOR144C, strain elg1, hits give low values 0.995 | S. cerevisiae deletion strains, locus YOR184W, strain ser1, hits give low values 0.969 | S. cerevisiae deletion strains, locus YOR231W, strain MKK1, hits give low values 1.02 | S. cerevisiae deletion strains, locus YOR265W, strain rbl2, hits give low values 0.98 | S. cerevisiae deletion strains, locus YOR270C, strain vph1, hits give low values 0.951 | S. cerevisiae deletion strains, locus YOR290C, strain snf2, hits give low values 1 | S. cerevisiae deletion strains, locus YOR316C, strain cot1, hits give low values 0.991 | S. cerevisiae deletion strains, locus YPL051W, strain arl3, hits give low values 0.981 | S. cerevisiae deletion strains, locus YPL055C, strain LGE1, hits give low values 1.05 | S. cerevisiae deletion strains, locus YPL078C, strain atp4, hits give low values 0.961 | S. cerevisiae deletion strains, locus YPL106C, strain sse1, hits give low values 0.981 | S. cerevisiae deletion strains, locus YPL240C, strain hsp82, hits give low values 0.972 | S. cerevisiae deletion strains, locus YPL241C, strain CIN2, hits give low values 1.01 | S. cerevisiae deletion strains, locus YPL256C, strain CLN2, hits give low values 1.02 | S. cerevisiae deletion strains, locus YPR119W, strain clb2, hits give low values 0.986 | S. cerevisiae deletion strains, locus YPR141C, strain kar3, hits give low values 0.981 | S. cerevisiae deletion strains, locus YPR163C, strain tif3, hits give low values 0.997 | S. cerevisiae deletion strains, locus YPR167C, strain met16, hits give low values 0.983 | S. cerevisiae deletion strains, strain wtn01, hits give low values 0.986 | S. cerevisiae strains, strain wild type, hits give low values 1.05
